KB-3-1 cytotox: qHTS assay for MDR1-selective chemotherapeutics: Primary screen using the parental adenocarcinoma cell KB-3-1; AID 1347075, 2019; 400,000 compounds, 1.4% hits; Potency, µM (doses to about 46.1 µM), actives largely listed as cytotoxic; KB-3-1 viability, CellTiter-Glo ATP luminescence, 72 h; note: nearly all actives have a fitted effect of over 60% in size
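Here the drug-naive KB-3-1 line serves as comparator for MDR sub-line selectivity; cells received compound titrations, 72 h at 37 °C, then CellTiter-Glo readout.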
MCF10A rereplic: A quantitative high throughput screen for small molecules that induce DNA re-replication in MCF 10a normal breast cells; MCF 10A DNA re-replication, Hoechst nuclear intensity, 48 h; Potency, µM (highest dose often 46.1 µM), hits mostly activators; 350,000 compounds, 2.9% hits; note: nearly all actives have a fitted effect of over 50% in size
D3 ag: qHTS of D3 Dopamine Receptor Agonist: qHTS; D(3) dopamine receptor (Homo sapiens), P35462; D3R DiscoveRx beta-arrestin cells, luminescence, 90 min; max activation, %; 410,000 compounds, 0.58% hits; AID 652048, 2013; in the data active = max activation above about 30%
Target sequence (P35462 whole entry, looked up): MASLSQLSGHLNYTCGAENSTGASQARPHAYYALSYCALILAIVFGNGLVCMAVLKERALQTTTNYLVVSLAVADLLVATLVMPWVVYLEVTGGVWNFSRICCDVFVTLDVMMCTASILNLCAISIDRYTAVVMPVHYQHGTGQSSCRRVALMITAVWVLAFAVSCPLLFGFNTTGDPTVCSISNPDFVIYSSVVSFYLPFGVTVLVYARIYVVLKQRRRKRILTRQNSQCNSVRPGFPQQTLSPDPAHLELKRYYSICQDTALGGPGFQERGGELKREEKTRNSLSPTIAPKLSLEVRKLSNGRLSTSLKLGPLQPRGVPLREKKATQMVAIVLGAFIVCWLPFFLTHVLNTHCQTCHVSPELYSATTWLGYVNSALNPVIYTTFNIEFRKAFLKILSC
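Cells at 1500/well, incubated overnight, then treated with pinned compounds (dopamine as control) for 90 min at 37 degrees C. DiscoveRx reagent added for 30 - 60 minutes at room temperature; luminescence read.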
SW480 rereplic: A quantitative high throughput screen for small molecules that induce DNA re-replication in SW480 colon adenocarcinoma cells | SW480 DNA re-replication, Hoechst DNA content imaging, 48 h | 340,000 compounds, 1.8% hits | AID 624297, 2012 | Potency, µM (doses to about 46.1 µM), most hits filed as activators; note: nearly all actives have a fitted effect of over 55% in size
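Treated cells incubate 48 hr (37 C, 5% CO2), are stained 40 min with Hoechst, and nuclear fluorescence is enumerated; a rise in nuclei with high DNA signal marks re-replication.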
DRD3 antagonist: qHTS of D3 Dopamine Receptor Antagonist: qHTS; D3R cells, DiscoveRx beta-arrestin luminescence, antagonist mode; active compounds read low; 360,000 compounds, 2.5% hits; AID 652054, 2013; D(3) dopamine receptor (Homo sapiens), P35462; max response, negative = inhibition, %; in the data active = max response below about -50%; inconclusive = no clear call, values can overlap the other calls
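Cells plated overnight at 1500 cells/well, then exposed to library compounds with dopamine controls for 90 minutes at 37 degrees C. DiscoveRx reagent added for 30–60 minutes at room temperature; luminescence read, quantitative HTS format.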
KB-V1 MDR tox: qHTS assay for MDR1-selective chemotherapeutics: Primary screen using the drug-selected MDR subline cells KB-V1 | KB-V1 MDR cells viability, CellTiter-Glo, 72 h | Potency, µM (highest dose often 46.1 µM), usual class: cytotoxic | 400,000 compounds, 3.4% hits | AID 1347076, 2019; note: nearly all actives have a fitted effect of over 60% in size
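Potencies derive from concentration-effect curves fitted to normalized luminescence (CellTiter-Glo) of KB-V1 cells treated for 72 h at 37 degrees C in phenol-red-free DMEM containing 10% FBS.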
Hits are given with their value; n = inactive; u = inconclusive; x = no result given. Most compounds without a hit are left out; they make up all but 8.9% or so of the library. Unless noted, calls come from the whole dose curve; as a rule, active = well fitted curve in the direction sought with a large enough effect; inconclusive = small, poorly fitted or top-dose-only effect, or another doubt; inactive = no such curve, though single readings can be large; an effect the other way counts as inactive or inconclusive.

SMILES	KB-3-1 cytotox	MCF10A rereplic	D3 ag	SW480 rereplic	DRD3 antagonist	KB-V1 MDR tox
O=C(c1cc2ccccc2o1)N1CCN(CCOc2ccccc2)CC1	n	n	58	n	n	n
O=Nc1c(-c2ccccc2)[nH]n(-c2ccccc2)c1=O	n	n	n	n	n	n
CC(C)c1cccc(OCCN2CCCC2)c1	n	u	n	n	-99.8	u
O=C(CN1CCN(S(=O)(=O)c2ccc(F)c(Cl)c2)CC1)N1CCc2ccccc21	u	n	n	n	n	3.3µM
COc1ccc(-c2nc(C)c(CCNS(=O)(=O)c3cc(C)c(C)cc3C)s2)cc1	u	x	n	x	x	18µM
COCCCn1c(N)c(-c2nc3ccccc3n2C)c2nc3ccccc3nc21	n	23µM	n	u	-88	n
Cc1ccc(CNC(=O)CCCCCn2c(=O)c3sccc3n(CC(=O)C(C)(C)C)c2=O)cc1	n	x	n	x	x	n
Cc1cccc(NC(=S)N2CCN(c3cc(C)ccc3C)CC2)c1	n	n	n	n	n	u
O=C(Nc1nc2ccc(C(=O)N3CCCCC3)cc2s1)C1CCCCC1	5.8µM	4.1µM	n	6.5µM	n	3.7µM
Cc1cc2nn(-c3ccc(F)cc3)nc2cc1NC(=O)c1cccc2c(Cl)cccc12	n	x	n	x	x	n
Cc1ccc(CSc2nc3cccnc3n2Cc2nc(-c3ccccc3F)oc2C)cc1	x	x	n	x	x	x
CCCc1cc(=O)n2[nH]c(NCc3ccccc3OC)nc2n1	n	x	n	x	x	u
O=C(NC(=S)NC1CCCC1)c1ccccc1Br	n	n	n	n	n	n
CC(C)c1ccc(NC(=S)N(C)CCc2ccccn2)cc1	n	n	n	n	n	23.1µM
C=CCn1cc(C(=O)NCCCOCC)c(=O)c2cc(S(=O)(=O)N(CC)CC)ccc21	n	n	n	n	n	2.91µM
O=C(Nc1ccncc1)c1cc(-c2ccccc2)nc2ccccc12	n	x	n	x	n	u
Cc1cc2ccccn2c1C(=O)c1ccc([N+](=O)[O-])o1	u	u	n	20.6µM	n	u
Cc1ccc(NC(=O)Cn2c(-c3cncs3)nc3ccccc32)cc1Br	n	x	n	x	x	n
O=C(Nc1ccccc1)N1CCN(c2ccc(C(F)(F)F)cn2)CC1	u	n	n	n	n	8.2µM
COc1ccc(-n2nc3c(c2NC(=O)C(=O)NCc2ccccc2)CSC3)cc1	n	x	n	x	x	n
Cc1nn(-c2ccccc2)c(Cl)c1C(=O)NCC(=O)O	n	n	n	n	n	n
COc1ccc(NC(=O)Cc2coc3cc(C)cc(C)c23)c(OC)c1	n	x	n	x	x	n
O=C(NC(NC(=S)Nc1c(Cl)cccc1Cl)C(Cl)(Cl)Cl)OCc1ccccc1 (centres undefined)	u	u	n	n	-68.7	u
Cn1c(=O)c2c(nc(Oc3ccccc3Cl)n2Cc2ccc(C#N)cc2)n(C)c1=O	n	x	n	x	x	u
COc1ccc(C(=O)NNc2ncnc3c2cnn3-c2ccc(C)c(Cl)c2)cc1	n	x	n	x	x	n
O=C(Cc1ccccc1)Nc1cccc([N+](=O)[O-])c1	n	n	n	n	n	n
